# Where “and” joins values, the source holds several entries; their conditions need not be identical. Identical values can stand only once. Results filed as inconclusive are left out. Entries that show only a call come without a potency. A structure can be active in one record and inactive in another. Calls of active or inactive are those of the source. Unless noted, calls come from the whole dose curve; as a rule, active = well fitted curve in the direction sought with a large enough effect in the repeat runs; inconclusive = weak or mixed curves; inactive = no such curve, though single readings can be large; an effect the other way counts as inactive or inconclusive. Starred links: 1 amine or outer side, 2 acyl side, 3 side chain; linkers in the order of their positions; H or OH if unused. Positions of bridges follow the written chain, without caps; N, C: chain ends. Non-standard residues stand in square brackets, D forms with d. Residues, ends and D or L forms follow the SMILES beside them. Chains are numbered I, II in the order given. Actinocin(9to1) = Cc1c2oc3c(C)ccc(C(=O)[*:1])c3nc-2c(C(=O)[*:2])c(N)c1=O; NMeV = CN[C@H](C(=O)O)C(C)C; Sar = CNCC(=O)O
# Legend:
# [1] = qHTS assay for small molecule agonists of the p53 signaling pathway (AID 651631; calls by dose curve; note: nearly all actives have a fitted effect of over 15% in size; note: potency is the fitted concentration of half-maximal effect)
# Summary of the method: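 HCT-116 p53RE-bla reporter line, 16 h compound treatment at 37 °C, then fluorescence after 2 h with B/G FRET substrate.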
# [2] = qHTS assay for small molecules that induce genotoxicity in human embryonic kidney cells expressing luciferase-tagged ATAD5 (AID 651632); note: nearly all actives have a fitted effect of over 15% in size
# Summary of the method: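 A rise in luciferase signal from ATAD5-tagged HEK293T cells marks genetic stress. Cells were exposed to compounds for 16 hr at 37C, 5% CO2, then luciferase was quantified after a 30 min room-temperature incubation with Amplite.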
# [3] = qHTS assay for small molecule agonists of the p53 signaling pathway - cell viability (AID 651633; calls by dose curve; note: nearly all actives have a fitted effect of over 30% in size; note: potency is the fitted concentration of half-maximal effect)
# Summary of the method: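 Viability counter-read: CellTiter-Glo luminescence (30 min, room temperature) in the same p53RE-bla plates. These plates had been exposed to compounds for 16 h at 37 C.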
# [4] = qHTS assay for small molecules that induce genotoxicity in human embryonic kidney cells expressing luciferase-tagged ATAD5 - cell viability (AID 651634; calls by dose curve; note: nearly all actives have a fitted effect of over 25% in size; note: potency is the fitted concentration of half-maximal effect)
# Summary of the method: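 Cytotoxicity counter-readout: after 15.5 hr compound treatment at 37C, live-cell protease activity in ATAD5-luciferase HEK293T cells measured by CellTiter-Fluor fluorescence, 30 min development at 37C.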
# [5] = qHTS assay for small molecule disruptors of the mitochondrial membrane potential - cell viability (AID 720634; calls by dose curve; note: nearly all actives have a fitted effect of over 20% in size; note: potency is the fitted concentration of half-maximal effect)
# Summary of the method: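 Cytotoxicity was quantified from ATP content by CellTiter-Glo luminescence in the same wells as the MMP dye read-out. HepG2 (2,000 cells/well) were plated overnight and exposed to compounds for 1 hr at 37 C.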
# [6] = qHTS assay for small molecule disruptors of the mitochondrial membrane potential (AID 720635); note: potency is the fitted concentration of half-maximal effect
# Summary of the method: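 Mitochondrial membrane potential tracked with Mito-MPS dye, red aggregates (ex 540/em 590 nm) against green monomers (ex 490/em 535 nm). Compound treatment 1 hr at 37C, dye 30 min in HepG2.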
# [7] = qHTS assay to test for compound auto fluorescence at 590 nm (red) in HepG2 cells (AID 720674)
# Summary of the method: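 1 hr compound incubation on HepG2 cells, 37 C, 5% CO2; plate read ex 540 nm / em 590 nm; intensities reported as Rose Bengal sodium equivalents.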
# [8] = qHTS assay to test for compound auto fluorescence at 535 nm (green) in HepG2 cells (AID 720675)
# [9] = qHTS assay to test for compound auto fluorescence at 460 nm (blue) in HEK293 cells (AID 720678)
# Summary of the method: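 Blue-channel (Ex/Em 405/460 nm) intensity measured in HEK293 cultures after overnight compound exposure at 37C; signal expressed relative to triamterene. Cells plated 2,000 per well in 10% dialyzed FBS medium and allowed 4-5 hr to attach.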
# [10] = qHTS assay to test for compound auto fluorescence at 590 nm (red) in HEK293 cells (AID 720679)
# Summary of the method: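 Red-channel autofluorescence (Ex/Em 540/590 nm; Rose Bengal sodium reference) was measured after overnight 37C, 5% CO2 exposure of attached HEK293 cells, 2,000 per well in medium with 10% dialyzed FBS.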
Structure (SMILES),Potency [1],Potency [2],Potency [3],Potency [4],Potency [5],Potency [6],outcome [7],Potency [8],Potency [9],outcome [10]
CC(=O)OCC1=C(C(=O)O)N2C(=O)[C@@H](NC(=O)Cc3cccs3)[C@H]2SC1,inactive,inactive,inactive,inactive,inactive,inactive,inactive,inactive,inactive,inactive
Cc1cccc2n[nH]nc12,inactive,inactive,inactive,inactive,inactive,inactive,–,inactive,inactive,inactive
Oc1c(Cl)cc(Cl)c(Cl)c1Cc1c(O)c(Cl)cc(Cl)c1Cl,13.3 µM (active) and 9.66 µM (active) and 54.5 µM (active),inactive,1.88 µM (active) and 68.4 µM (active) and 12.2 µM (active),6.68 µM (active) and 2.72 µM (active) and 1.93 µM (active),–,841 nM (active) and 484 nM (active) and 344 nM (active),inactive,inactive,inactive,inactive
C=C(C)C1CC=C(C)C(OC(C)=O)C1 (stereo unspecified),inactive,inactive,inactive,inactive,inactive,inactive,–,inactive,inactive,inactive
OCCOCCN1CCN(C(c2ccccc2)c2ccc(Cl)cc2)CC1 (stereo unspecified),inactive,inactive,inactive and 60.3 µM (active),inactive,–,–,inactive,inactive,inactive,inactive
CCN(CC)C(=O)Nc1ccc(OCC(O)CNC(C)(C)C)c(C(C)=O)c1 (stereo unspecified),inactive,inactive,inactive,inactive,–,–,inactive,inactive,inactive,inactive
COC(c1ccccc1)(c1ccccc1)[C@H](Oc1nc(C)cc(C)n1)C(=O)O,inactive,–,inactive,inactive,inactive,inactive,inactive,inactive,inactive,inactive
c1ccc2n[nH]nc2c1,inactive,–,inactive,inactive,inactive,inactive,inactive,inactive,inactive,inactive
COC(=O)[C@H]1[C@H]2C[C@@H]3c4[nH]c5cc(OC)ccc5c4CCN3C[C@H]2C[C@@H](OC(=O)c2cc(OC)c(OC)c(OC)c2)[C@@H]1OC,inactive,inactive,inactive,inactive,inactive,48.5 µM (active),inactive,inactive,inactive,inactive
CCCCOCCOC(=O)c1ccccc1C(=O)OCCOCCCC,inactive,inactive,inactive,inactive,inactive,–,–,inactive,inactive,inactive
CC(C)(C)c1ccccc1,inactive,inactive,inactive,inactive,inactive,–,inactive,inactive,inactive,inactive
O=C(O)c1cn(-c2ccc(F)cc2)c2cc(N3CCNCC3)c(F)cc2c1=O,inactive,inactive,inactive,inactive,inactive,–,–,inactive,inactive,inactive
CNC1(C)C2CCC(C2)C1(C)C (stereo unspecified),inactive,inactive,inactive,inactive,–,inactive,–,inactive,inactive,inactive
NCCO,inactive,inactive,inactive,inactive,inactive,–,–,inactive,inactive,inactive
C=C(C)C(=O)O,inactive,inactive,inactive,inactive,inactive,–,–,inactive,inactive,inactive
CC(C(O)c1ccc(O)cc1)N1CCC(Cc2ccccc2)CC1 (stereo unspecified),inactive,inactive,inactive,inactive,inactive,–,inactive,inactive,inactive,inactive
C[N+]1([O-])CCOCC1,inactive,inactive,inactive,inactive,inactive,inactive,–,inactive,inactive,inactive
CC1COC(=O)O1 (stereo unspecified),inactive,inactive,inactive,inactive,inactive,inactive,–,inactive,inactive,inactive
COC(=O)c1cccc(C(=O)OC)c1,inactive,–,inactive,inactive,inactive,inactive,inactive,inactive,inactive,inactive
CC(C)(C)NCC(O)c1cc(O)cc(O)c1 (stereo unspecified),inactive,inactive,inactive,inactive,inactive,inactive,–,inactive,inactive,inactive
Cc1cc(C(C)(C)C)c(O)c(C(C)(C)C)c1,inactive,inactive,inactive,inactive,–,48.7 µM (active) and 24.3 µM (active),–,inactive,inactive,inactive

Structure (SMILES),Potency [1],Potency [2],Potency [3],Potency [4],Potency [5],Potency [6],outcome [7],Potency [8],Potency [9],outcome [10]
[Cl][In]([Cl])[Cl],inactive and 61.1 µM (active),inactive,inactive,inactive,–,inactive,inactive,inactive,inactive,inactive
NC(N)=NC(=O)Cc1c(Cl)cccc1Cl,inactive,inactive,inactive,inactive,inactive,inactive,inactive,inactive,inactive,inactive
O=C(O)CCc1ccccc1,inactive,inactive,inactive,inactive,inactive,inactive,–,inactive,inactive,inactive
CO[Si](OC)(OC)c1ccccc1,inactive,inactive,inactive,inactive,inactive,inactive,inactive,inactive,inactive,inactive
O=c1n(CC2CO2)c(=O)n(CC2CO2)c(=O)n1CC1CO1 (stereo unspecified),13.3 µM (active) and 8.58 µM (active) and 8.63 µM (active),–,inactive,inactive,inactive,inactive,inactive,inactive,inactive,inactive
CCOC(=O)C(C)C(C)=O (stereo unspecified),inactive,inactive,inactive,inactive,–,inactive,inactive,inactive,inactive,inactive
C/C=C/c1ccc(OCC)c(O)c1,inactive,–,inactive,inactive,inactive,48.6 µM (active),inactive,inactive,inactive,inactive
Cc1occc(=O)c1OC(=O)C(C)C,inactive,inactive,inactive,inactive,inactive,inactive,inactive,inactive,inactive,inactive
CC(C)C(=O)c1c(C(C)C)nn2ccccc12,inactive,inactive,inactive,inactive,inactive,inactive,inactive,inactive,inactive,inactive
CN1C(=O)c2ccc([N+](=O)[O-])cc2C1=O,inactive,inactive,inactive,inactive,inactive,61.1 µM (active),–,inactive,inactive,inactive
"Cc1c2oc3c(C)ccc(C(=O)N[C@@H]4C(=O)N[C@H](C(C)C)C(=O)N5CCC[C@H]5C(=O)N(C)CC(=O)N(C)[C@@H](C(C)C)C(=O)O[C@@H]4C)c3nc-2c(C(=O)N[C@@H]2C(=O)N[C@H](C(C)C)C(=O)N3CCC[C@H]3C(=O)N(C)CC(=O)N(C)[C@@H](C(C)C)C(=O)O[C@@H]2C)c(N)c1=O (I: T[dV]P[Sar][NMeV] / II: T[dV]P[Sar][NMeV]; ester I:1-I:C, II:1-II:C; linker I:N-II:N via Actinocin(9to1))",5.3 nM (active) and 2.7 nM (active),inactive,inactive,16.8 nM (active) and 23.7 µM (active),inactive,–,inactive,inactive,inactive,inactive
O=S(=O)(O)c1ccc2nc(-c3ccccc3)[nH]c2c1,inactive,–,9.44 µM (active) and 26 µM (active),inactive,9.44 µM (active) and 26 µM (active),inactive,inactive,inactive,inactive,inactive
Cc1cc(C2(c3cc(C)c(O)cc3C)OS(=O)(=O)c3ccccc32)c(C)cc1O,inactive,–,inactive,30.6 µM (active) and 17.2 µM (active),inactive,–,inactive,inactive,inactive,inactive
CCC[C@H](N[C@@H](C)C(=O)N1[C@H](C(=O)O)C[C@@H]2CCCC[C@@H]21)C(=O)OCC,inactive,inactive,inactive,inactive,inactive,inactive,–,inactive,inactive,inactive
CCOc1ccccc1C(N)=O,inactive,inactive,inactive,inactive,–,inactive,–,inactive,inactive,inactive
O=Cc1ccc(Cl)cc1,–,inactive,inactive,inactive,inactive,–,inactive,inactive,inactive,inactive
CC(=O)O[C@]1(C(C)=O)CC[C@H]2[C@@H]3C[C@H](C)C4=CC(=O)CC[C@]4(C)[C@H]3CC[C@@]21C,–,inactive,inactive,inactive,inactive,–,inactive,inactive,inactive,inactive
CCC(C)(Oc1ccc(C2(c3ccc(OC(C)(CC)C(=O)O)cc3)CCCCC2)cc1)C(=O)O (stereo unspecified),–,inactive,inactive,inactive,inactive,inactive,inactive,inactive,inactive,inactive
O=C(O)CP(=O)(O)O,inactive,–,inactive,inactive,–,inactive,inactive,inactive,inactive,inactive
CCCCC/C=C/CC1CC(=O)OC1=O (stereo unspecified),–,inactive,inactive,inactive,inactive,–,inactive,inactive,inactive,inactive

# Reference: PubChem BioAssay (Tox21)
